Test results: PubChem BioAssay (EPA / NIEHS)
Where “and” joins values, the source holds several entries; their conditions need not be identical. Identical values can stand only once. A structure can be active in one record and inactive in another. Calls of active or inactive are those of the source. The calls were made as follows: active = hit-call score of the fitted dose curve at least 0.9, where 1 is the maximum; inactive = score below 0.9.

What was measured:
[1] = read-out: Collagen I, COL1A1 (gene 1277); experiment: BSK_MyoF_CollagenI: BioMAP Diversity Plus: MyoF Assay for Collagen I Biomarker Activity (AID 2284238); details: primary human lung fibroblasts
How it was run: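 Collagen I levels measured by ELISA on human lung fibroblast cultures 24 h post-dosing, with curve fitting in the positive direction relative to DMSO; SRB staining of parallel wells marked cytotoxicity.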

[2] = read-out: Collagen III, COL3A1 (gene 1281); experiment: BSK_MyoF_CollagenIII: BioMAP Diversity Plus: MyoF Assay for Collagen III Biomarker Activity (AID 2284239); details: primary human lung fibroblasts
How it was run: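 Collagen III biomarker quantified by ELISA in human lung fibroblast cultures 24 h after dosing. Activity fitted in the positive direction against DMSO as baseline.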

[3] = read-out: Interleukin 17F (IL17F), IL17F (gene 112744); experiment: BSK_BT_xIL17F: BioMAP Diversity Plus: BT Assay for Interleukin 17F (IL17F) Biomarker Activity (AID 2284243); details: primary human B cells with PBMC
How it was run: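 Human B cells co-cultured with PBMC; secreted IL-17F quantified by LumineX xMAP 24 hours after chemical dosing. Activity fitted in the positive direction against DMSO negative control as baseline.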

[4] = read-out: Actin alpha 1 (ACTA1), ACTA1 (gene 58); experiment: BSK_MyoF_ACTA1: BioMAP Diversity Plus: MyoF Assay for Actin alpha 1 (ACTA1) Biomarker Activity (AID 2284244); details: primary human lung fibroblasts
How it was run: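 Measured by ELISA: alpha-smooth muscle actin in human primary lung fibroblasts 24 h after dosing, with DMSO as baseline and upward signal change as the fitted direction.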

[5] = read-out: Interleukin 2 (IL2), IL2 (gene 3558); experiment: BSK_BT_xIL2: BioMAP Diversity Plus: BT Assay for Interleukin 2 (IL2) Biomarker Activity (AID 2284245); details: primary human B cells with PBMC
How it was run: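 Secreted interleukin-2 from human B cell/PBMC co-cultures, measured 24 h post-dosing by Luminex multiplex immunoassay. Upward-direction curve fitting against DMSO baseline.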

[6] = read-out: Basic fibroblast growth factor (bFGF), FGF2 (gene 2247); experiment: BSK_MyoF_bFGF: BioMAP Diversity Plus: MyoF Assay for Basic fibroblast growth factor (bFGF) Biomarker Activity (AID 2284246); details: primary human lung fibroblasts
How it was run: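 In this multiplexed cell system, lung fibroblasts (human primary) receive test chemical for 24 h before ELISA detection of bFGF; DMSO defines baseline and the analysis direction is positive.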

[7] = read-out: Collagen IV, COL4A1 (gene 1282); experiment: BSK_MyoF_CollagenIV: BioMAP Diversity Plus: MyoF Assay for Collagen IV Biomarker Activity (AID 2284247); details: primary human lung fibroblasts
How it was run: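 Activity is scored as a signal increase over DMSO in an ELISA for Collagen IV, measured on human lung fibroblasts at 24 h after chemical treatment. Cytotoxicity is checked in parallel cultures by sulforhodamine B total-protein staining.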

[8] = read-out: Plasminogen activator inhibitor-1 (PAI1), SERPINE1 (gene 5054); experiment: BSK_MyoF_PAI1: BioMAP Diversity Plus: MyoF Assay for Plasminogen activator inhibitor-1 (PAI1) Biomarker Activity (AID 2284256); details: primary human lung fibroblasts;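 as to outcome: PAI-1 protein level measured by ELISA in fibroblast cultures; PAI-1 read 24 h after compound addition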
How it was run: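 Human lung fibroblasts (MyoF system) were exposed to test chemicals for 24 h, then PAI-1 was quantified by ELISA. Activity was fitted in the positive (signal-gain) direction relative to DMSO vehicle as baseline.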

[9] = read-out: Monokine induced gamma interferon (MIG), CXCL9 (gene 4283); experiment: BSK_KF3CT_MIG: BioMAP Diversity Plus: KF3CT Assay for Monokine induced gamma interferon (MIG) Biomarker Activity (AID 2284248); details: primary human keratinocytes with fibroblasts
How it was run: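 Parallel cultures were stained with SRB (560 nm) to check cytotoxicity. MIG was quantified by ELISA in a primary human skin keratinocyte/fibroblast co-culture 24 h post-dosing, with gain of signal fitted relative to DMSO.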

[10] = read-out: Vascular cell adhesion molecule 1 (VCAM1), VCAM1 (gene 7412); experiment: BSK_BF4T_VCAM1: BioMAP Diversity Plus: BF4T Assay for Vascular cell adhesion molecule 1 (VCAM1) Biomarker Activity (AID 2284249); details: primary human bronchial epithelial cells with fibroblasts
How it was run: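 Human bronchial epithelial cell and dermal fibroblast co-culture exposed 24 h. VCAM-1 measured by ELISA; parallel SRB total-protein staining for cytotoxicity. Fitted in positive direction relative to DMSO.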

[11] = read-out: Collagen I, COL1A1 (gene 1277); experiment: BSK_hDFCGF_CollagenI: BioMAP Diversity Plus: hDFCGF Assay for Collagen I Biomarker Activity (AID 2284250); details: primary human foreskin fibroblasts
How it was run: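 Cells were primary human foreskin fibroblasts treated for 24 h. Collagen I levels were then determined by ELISA and compared against DMSO controls.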

[12] = read-out: Monocyte Chemoattractant Protein-1 (MCP1), CCL2 (gene 6347); experiment: BSK_IMphg_MCP1: BioMAP Diversity Plus: IMphg Assay for Monocyte Chemoattractant Protein-1 (MCP1) Biomarker Activity (AID 2284253); details: primary human endothelial cells with macrophages
How it was run: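 Human venular endothelial cells co-cultured with macrophages; MCP-1 measured by ELISA 24 hours post-dose and fitted against DMSO. Cytotoxicity monitored by SRB total-protein staining in parallel cultures.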

[13] = read-out: Macrophage Inflammatory Protein-1 Alpha (MIP1a), CCL3 (gene 6348); experiment: BSK_IMphg_MIP1a: BioMAP Diversity Plus: IMphg Assay for Macrophage Inflammatory Protein-1 Alpha (MIP1a) Biomarker Activity (AID 2284255); details: primary human endothelial cells with macrophages
How it was run: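 Co-culture of human venular endothelial cells and macrophages exposed to compounds for 24 h; MIP-1a measured by ELISA relative to DMSO. Cytotoxicity assessed in parallel cultures by sulforhodamine B total-protein staining at 560 nm.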

CC(=O)OC(C)(C)C1CC=C(C)CC1 (configuration not stated)
outcome [1]: inactive | outcome [2]: inactive | outcome [3]: inactive | outcome [4]: inactive | outcome [5]: inactive | outcome [6]: inactive | outcome [7]: inactive | outcome [8]: inactive

OCC(F)(OC(F)(F)C(F)(OC(F)(F)C(F)(F)C(F)(F)F)C(F)(F)F)C(F)(F)F (configuration not stated)
AC50 [1]: 5.55 µM (active) and 3.38 µM (active) | AC50 [2]: 5.14 µM (active) and 4.82 µM (active) | AC50 [3]: 5.47 µM (active) and 5.77 µM (active) | AC50 [4]: 3.43 µM (active) and 4.31 µM (active) | AC50 [5]: 4.97 µM (active) | outcome [5]: inactive | outcome [6]: inactive | AC50 [7]: 3.9 µM (active) | outcome [7]: inactive | AC50 [9]: 5.41 µM (active) and 3.33 µM (active) | outcome [10]: inactive | outcome [11]: inactive | AC50 [12]: 4.65 µM (active) | outcome [12]: inactive | outcome [13]: inactive | outcome [8]: inactive

CC(C)CCCC(C)(C)O
outcome [9]: inactive | outcome [11]: inactive

CCn1cc(C(=O)O)c(=O)c2ccc(C)nc21
outcome [9]: inactive | outcome [11]: inactive

CC(=O)c1ccc(C)cc1
outcome [9]: inactive | outcome [11]: inactive

NC(=O)c1c(Cl)cccc1Cl
outcome [1]: inactive | outcome [2]: inactive | outcome [3]: inactive | outcome [4]: inactive | outcome [5]: inactive | outcome [6]: inactive | outcome [7]: inactive | AC50 [8]: 4.48 µM (active)

CCCCCCCC1CCCC1=O (configuration not stated)
AC50 [1]: 32.6 µM (active) | AC50 [2]: 32.7 µM (active) | outcome [3]: inactive | outcome [4]: inactive | outcome [5]: inactive | outcome [6]: inactive | outcome [7]: inactive | outcome [8]: inactive

CC1(C)[C@H](C=C(Cl)Cl)[C@H]1C(=O)OCc1cccc(Oc2ccccc2)c1
outcome [1]: inactive | outcome [2]: inactive | outcome [3]: inactive | outcome [4]: inactive | outcome [5]: inactive | outcome [6]: inactive | outcome [7]: inactive | outcome [8]: inactive

CCCCCCCCCC(=O)OCC
outcome [1]: inactive | outcome [2]: inactive | outcome [3]: inactive | AC50 [4]: 26.9 µM (active) | outcome [5]: inactive | outcome [6]: inactive | outcome [7]: inactive | outcome [8]: inactive

O=C1OC2(c3ccc(O)cc3Oc3cc(O)ccc32)c2ccccc21
outcome [1]: inactive | outcome [2]: inactive | outcome [3]: inactive | outcome [4]: inactive | outcome [5]: inactive | outcome [6]: inactive | outcome [7]: inactive | outcome [8]: inactive

COc1ccccc1NC(=O)CC(C)=O
outcome [1]: inactive | outcome [2]: inactive | outcome [3]: inactive | outcome [4]: inactive | outcome [5]: inactive | outcome [6]: inactive | outcome [7]: inactive | outcome [8]: inactive

CCCO[Si](OCCC)(OCCC)OCCC
outcome [9]: inactive | outcome [11]: inactive

Nc1ccc(N)c([N+](=O)[O-])c1
outcome [1]: inactive | outcome [2]: inactive | outcome [3]: inactive | outcome [4]: inactive | outcome [5]: inactive | outcome [6]: inactive | outcome [7]: inactive | outcome [8]: inactive

O=S1(=O)CC(Cl)(Cl)C(Cl)(Cl)C1
AC50 [1]: 1.52 µM (active) | AC50 [2]: 1.89 µM (active) | AC50 [3]: 515 nM (active) | AC50 [4]: 1.13 µM (active) | AC50 [5]: 0.703 µM (active) | AC50 [6]: 2.06 µM (active) | AC50 [7]: 1.85 µM (active) | AC50 [8]: 2.62 µM (active)

CCCCN(CCO)CCO
outcome [9]: inactive | outcome [11]: inactive

CCCCCCCCCCCCS
AC50 [1]: 20 µM (active) | AC50 [2]: 27.9 µM (active) | outcome [3]: inactive | AC50 [4]: 18.6 µM (active) | outcome [5]: inactive | AC50 [6]: 29 µM (active) | outcome [7]: inactive | AC50 [8]: 20 µM (active)

CC(C)(C)c1cccc(O)c1
outcome [1]: inactive | outcome [2]: inactive | outcome [3]: inactive | outcome [4]: inactive | outcome [5]: inactive | outcome [6]: inactive | outcome [7]: inactive | outcome [8]: inactive

CCOC(=O)C=Cc1ccccc1
outcome [1]: inactive | outcome [2]: inactive | outcome [3]: inactive | outcome [4]: inactive | outcome [5]: inactive | outcome [6]: inactive | outcome [7]: inactive | outcome [8]: inactive

CC(C)(CO)CO
outcome [9]: inactive | outcome [11]: inactive

OCCN1CCOCC1
outcome [1]: inactive | AC50 [2]: 0.016 µM (active) | outcome [3]: inactive | outcome [4]: inactive | outcome [5]: inactive | outcome [6]: inactive | outcome [7]: inactive | outcome [8]: inactive

c1ccc(OCCOc2ccccc2)cc1
outcome [9]: inactive | outcome [11]: inactive

CC(=O)OCC=C(C)CCC=C(C)CCC=C(C)C
outcome [1]: inactive | outcome [2]: inactive | AC50 [3]: 30300 nM (active) | outcome [4]: inactive | AC50 [5]: 36.4 µM (active) | outcome [6]: inactive | outcome [7]: inactive | outcome [8]: inactive

CC(=O)CCC=C(C)CCC=C(C)C
outcome [2]: inactive | outcome [3]: inactive | outcome [4]: inactive | outcome [5]: inactive | outcome [6]: inactive | outcome [7]: inactive | AC50 [8]: 0.016 µM (active)

CCC(=O)OCC=Cc1ccccc1
outcome [1]: inactive | outcome [2]: inactive | outcome [3]: inactive | outcome [4]: inactive | outcome [5]: inactive | outcome [6]: inactive | outcome [7]: inactive | outcome [8]: inactive
